Measurements reported in the supplement of paper PMC6555819.

tested on: RARb homodimer (NR concentration 270 nM); test: PBM binding z-score (relative to random genomic background probes); higher = stronger binding; sequences stand for … in GC…GCGATTGACAGCGTAGAATGAAGG
Procedure, shortened: (§1)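 Scanned fluorescence from custom Agilent 4×180K protein-binding microarrays was regression-normalized. Binding z-scores use random background probes as reference. Ligand-free nuclear receptor dimers were incubated on the arrays for 1 h and detected with antibodies against each partner (one per run).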

| Sequence | PBM binding z-score |
| --- | --- |
| AGAATTAGGTTATTAAGATCAGGGAATTGCGGTC | 0.844 |
| AGAACGAGGGCAAAGAGTTGATAGCACGGGTGGC | 1.12 |
| TTACGAAGGTGAAGGTCGTTGATCCCTCTGTAGA | 1.84 |
| CAGCCTAGGTCACGGCCAGTATAGGAGGAACGTT | 3.53 |
| AGTCTAAGTTCATCTAGGTAACGTAAGATATGCT | 2.48 |
| GCTGCTAGGTCAAATGATGGTCAGCTAAAGCTCG | 3.24 |
| CAAACTAGGTCTAGAGGTCAAAGTCCGCTTCCCG | 4.55 |
| CCGACTGGGGCATAAGGTTAACATAAGCCAGCCC | 1.89 |
| AGAACGTGGGCACGCTGAGTTGATAGCAGAGTAG | -0.561 |
| CAAACTAGGTCACGAAAGGTCAAACTCGAATGAC | 5.84 |
| GCGACTGGGGCATCCGCAGGTTACCATAACTTAA | 0.945 |
| ATCTCTATGTAAAGTTCAGTGAAAGATCGATAGA | 2.23 |
| TGAATGAGGTTATAAGATTAGGGAACGTTGCAAA | 0.24 |
| GCGACTGGGGCATCAGCAGGTTACCACAACTTAA | 1.08 |
| GCTATTAGTTGAAAGGGCAACTGAATGATTCTCG | 1.9 |
| ATCTCTAGGTAAAGATAGTTCAGTGATTGCAAAT | 1.2 |
| GGAAGGAGGGCATTCGAGTTGATAGCATGGCGAT | 1.15 |
| CCTATCAGGCCAATCTGGGTCACTCAAGGCTTGA | 2.48 |
| ACTAGCAGGCCAAGGGTCATTCAAGATTAGTCCG | 3.62 |
| CCGAGTAGGTTATGGGGCATTCAAGCAACGGTGA | 0.855 |

| Sequence | PBM binding z-score |
| --- | --- |
| TTTCAAAGTTCAAAGGTAACGTAAGTATCCACAC | 3.87 |
| TCTAGCAGGCCAGAGGGTCGCTCAAGAGGTACGG | 0.452 |
| TATACAGGGTCAAAAGCCAGAGTACGAATGTCGA | 2.74 |
| CCTCGGAGGACAACAGGAGGTCAGAGCCGCCAGA | 3.53 |
| CCGACTGGGGCAAAGGTTACCTTACTCAGTACGA | 2.02 |
| CGAACGAGAGCATGAGTTGATAGCAAATGCCGAT | -0.657 |
| CCAGACAGGTGAAAGATAACTCAGTCTGGTACGC | 0.244 |
| CCTATTAGTTGACCATAAGGGCAATCGAAGCTCG | 1.72 |
| CCTTACGGATCAAGGTTATAGCACGGGTGGTACG | 0.857 |
| TAGCCTAGGTCATCGGCCAGTATACCACGCGAAC | 2.9 |
| CAAACTTGGTCAAGAGGTCAAAGTCCGCTTCCCG | 4.85 |
| CGTCAATGTTCAAGGTAACGTAACAGAAAGCAGC | -0.0496 |
| GCTAGCAGGCCATTTGGGTCAATCAATGACGGGC | 1.62 |
| CAAACTAGGTCAAGAGGTCATAGTCCGCTTCCCG | 5.49 |
| GGAACGAGGGCAAGGTGATAGCAGAGTTTGATGG | 2.04 |
| CCTCGGAGTACAACAGGAGGTCAGAGCTGCCAGA | 2.99 |
| TAGCCTAGGTCATGCGGGCCAGTAGAGTGTCGGC | 3.12 |
| TCATATAGGTAAATGCTAGATGAAAGTCCGATCT | -0.248 |
| TCTTGTAGATCAATAGAGGTTAAGAACGTGCGCT | 1.05 |
| TAGCCTAGGTCATGGGCCAGTCTACCACGCGAAC | 2.8 |

tested on: RARg:RXRa (NR concentration 270 nM, RXRa partner concentration 90 nM); test: as above
Procedure, shortened: as §1

| Sequence | PBM binding z-score |
| --- | --- |
| AGAATTAGGTTATTAAGATCAGGGAATTGCGGTC | 0.403 |
| AGAACGAGGGCAAAGAGTTGATAGCACGGGTGGC | 1.3 |
| TTACGAAGGTGAAGGTCGTTGATCCCTCTGTAGA | 1.38 |
| CAGCCTAGGTCACGGCCAGTATAGGAGGAACGTT | 5.27 |
| AGTCTAAGTTCATCTAGGTAACGTAAGATATGCT | 3.58 |
| GCTGCTAGGTCAAATGATGGTCAGCTAAAGCTCG | 5.08 |
| CAAACTAGGTCTAGAGGTCAAAGTCCGCTTCCCG | 5.26 |
| CCGACTGGGGCATAAGGTTAACATAAGCCAGCCC | 2.08 |
| AGAACGTGGGCACGCTGAGTTGATAGCAGAGTAG | -0.224 |
| CAAACTAGGTCACGAAAGGTCAAACTCGAATGAC | 8.21 |
| GCGACTGGGGCATCCGCAGGTTACCATAACTTAA | 1.31 |
| ATCTCTATGTAAAGTTCAGTGAAAGATCGATAGA | 2.06 |
| TGAATGAGGTTATAAGATTAGGGAACGTTGCAAA | 1.43 |
| GCGACTGGGGCATCAGCAGGTTACCACAACTTAA | 0.941 |
| GCTATTAGTTGAAAGGGCAACTGAATGATTCTCG | 1.45 |
| ATCTCTAGGTAAAGATAGTTCAGTGATTGCAAAT | 0.619 |
| GGAAGGAGGGCATTCGAGTTGATAGCATGGCGAT | 0.897 |
| CCTATCAGGCCAATCTGGGTCACTCAAGGCTTGA | 1.44 |
| ACTAGCAGGCCAAGGGTCATTCAAGATTAGTCCG | 4.15 |
| CCGAGTAGGTTATGGGGCATTCAAGCAACGGTGA | 0.557 |

| Sequence | PBM binding z-score |
| --- | --- |
| TTTCAAAGTTCAAAGGTAACGTAAGTATCCACAC | 6.29 |
| TCTAGCAGGCCAGAGGGTCGCTCAAGAGGTACGG | 0.125 |
| TATACAGGGTCAAAAGCCAGAGTACGAATGTCGA | 4.82 |
| CCTCGGAGGACAACAGGAGGTCAGAGCCGCCAGA | 3.51 |
| CCGACTGGGGCAAAGGTTACCTTACTCAGTACGA | 3.15 |
| CGAACGAGAGCATGAGTTGATAGCAAATGCCGAT | -0.0472 |
| CCAGACAGGTGAAAGATAACTCAGTCTGGTACGC | 0.614 |
| CCTATTAGTTGACCATAAGGGCAATCGAAGCTCG | 1.12 |
| CCTTACGGATCAAGGTTATAGCACGGGTGGTACG | 0.538 |
| TAGCCTAGGTCATCGGCCAGTATACCACGCGAAC | 4.27 |
| CAAACTTGGTCAAGAGGTCAAAGTCCGCTTCCCG | 5.94 |
| CGTCAATGTTCAAGGTAACGTAACAGAAAGCAGC | 0.0962 |
| GCTAGCAGGCCATTTGGGTCAATCAATGACGGGC | 0.878 |
| CAAACTAGGTCAAGAGGTCATAGTCCGCTTCCCG | 7.6 |
| GGAACGAGGGCAAGGTGATAGCAGAGTTTGATGG | 1.26 |
| CCTCGGAGTACAACAGGAGGTCAGAGCTGCCAGA | 3.01 |
| TAGCCTAGGTCATGCGGGCCAGTAGAGTGTCGGC | 3.98 |
| TCATATAGGTAAATGCTAGATGAAAGTCCGATCT | 0.314 |
| TCTTGTAGATCAATAGAGGTTAAGAACGTGCGCT | 0.792 |
| TAGCCTAGGTCATGGGCCAGTCTACCACGCGAAC | 4.32 |
